This note sets out measurements from PubChem BioAssay AID837 (The Scripps Research Institute Molecular Screening Center, 2007).

Activity calls are given as the source filed them.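 The calls were made as follows: active = relative FRET score above 0.01, or acceptor fluorescence over 30% below the sample-well median; inactive = the rest.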

For this experiment, the target named is Protein Rev (Human immunodeficiency virus type 1 group M subtype B (isolate WMJ22)) (UniProt P05866). As to the kind of experiment: HIV-1 Rev-RRE binding inhibitors, retest, confirmation, biochemical, FRET, acceptor and relative FRET calls (AID 837).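 Also: relative FRET combines rise in Cy5 acceptor with fall in fluorescein donor.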 The conditions noted are these: Fl-Rev peptide / Cy5-RRE RNA FRET, 1536-well; at 8 µM.
Sequence of Protein Rev (Human immunodeficiency virus type 1 group M subtype B (isolate WMJ22)) (P05866 whole entry, looked up): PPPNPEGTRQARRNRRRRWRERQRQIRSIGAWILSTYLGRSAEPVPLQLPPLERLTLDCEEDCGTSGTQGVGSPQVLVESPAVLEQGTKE
As to `O=C(Nc1nccs1)c1ccc(-c2ccccc2Cl)o1`, the call was inactive.
The result for `CCn1c(=N)n(CCOc2ccc(OC)cc2)c2ccccc21` reads “inactive”; that for `COc1cccc(Nc2nc(NCC3CCCO3)c3ccccc3n2)c1` (stereo not given), “inactive”.
Consider `CCCN1C2=NCCN2c2cc(C)c(C)cc21`, for which the molecule was classed as inactive.
Consider `O=c1cc(-c2ccco2)oc2c1ccc1ccccc12`, for which the outcome was inactive.
To `CCOC(=O)Cn1c(=N)n(Cc2ccccc2)c2ccccc21` belongs “inactive”; to `O=C(Nc1nccs1)c1cc2c(s1)-c1ccccc1OC2`, “inactive”; to `COc1ccc(C2N=C(N)N=C(N)N2c2ccc(C)cc2)cc1` (stereo not given), “active”.
In the case of `COc1ccc(CCn2c(=N)c(C(=O)NCc3ccco3)cc3c(=O)n4cccc(C)c4nc32)cc1`, the result was inactive.
The result for `CN(C)CCCNC(=O)c1ccc(-c2nc(-c3ccc(Cl)cc3)cs2)cc1` reads “inactive”; that for `CC(C)(c1ccccc1)c1ccc(OCCCNCCO)cc1`, “inactive”.
On to `CCCCCCCCNc1ncnc2ccccc12`, for which the result was inactive.
To `O=C(N/N=C/c1ccc(F)cc1)c1cc(-c2ccco2)nc2ccccc12` belongs “active; quenches the donor”; to `COc1cccc(OC)c1-c1nn2c(-c3cc(-c4ccccc4)n[nH]3)nnc2s1`, “active”.
Consider `NCCCC(=O)N1c2ccccc2Sc2ccccc21`, for which the molecule was called active.
The result for `CCCN(N=Nc1cccc([N+](=O)[O-])c1)c1cccc([N+](=O)[O-])c1` reads “inactive”; that for `C=CCn1cc(-c2ccccc2)cc(C#N)c1=O`, “inactive”.
As for `COc1ccc2nc(NC(=O)c3ccc(Br)s3)sc2c1`, the outcome was inactive.
The result for `c1ccc(COc2ccc(OCCCN3CCCCC3)cc2)cc1` reads “inactive”; that for `COc1ccc2c3c(cccc13)NN=C2C`, “inactive”.
